The values below come from PubChem BioAssay AID560 (The Scripps Research Institute Molecular Screening Center, 2006).

Structures are written as SMILES. Screen size: about 65,000 compounds; about 980 (1.5%) were called active. The entries come from a sample that favours actives as a whole. Values without a mark were called inactive.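 The calls were made as follows: active = activation above the mean of all tested compounds plus 3 SD (cut at about 49% in these data); inactive = the rest.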

For this test, the target named is Nuclear receptor ROR-alpha (Homo sapiens) (UniProt P35398). Kind of test: RORA ligand-binding domain transcriptional activation – cell-based, luminescence, primary screen (AID 560).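 Also: 0% = DMSO-treated RORA cells and 100% = added signal equal to DMSO minus mock-transfected cells.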 Conditions: CHO-K1 Gal4-RORA LBD luciferase reporter, at 10 µM, active compounds read high, percent increase over mock-subtracted basal signal.
Nuclear receptor ROR-alpha (Homo sapiens), sequence (P35398 whole entry, looked up, the tested form may be a part): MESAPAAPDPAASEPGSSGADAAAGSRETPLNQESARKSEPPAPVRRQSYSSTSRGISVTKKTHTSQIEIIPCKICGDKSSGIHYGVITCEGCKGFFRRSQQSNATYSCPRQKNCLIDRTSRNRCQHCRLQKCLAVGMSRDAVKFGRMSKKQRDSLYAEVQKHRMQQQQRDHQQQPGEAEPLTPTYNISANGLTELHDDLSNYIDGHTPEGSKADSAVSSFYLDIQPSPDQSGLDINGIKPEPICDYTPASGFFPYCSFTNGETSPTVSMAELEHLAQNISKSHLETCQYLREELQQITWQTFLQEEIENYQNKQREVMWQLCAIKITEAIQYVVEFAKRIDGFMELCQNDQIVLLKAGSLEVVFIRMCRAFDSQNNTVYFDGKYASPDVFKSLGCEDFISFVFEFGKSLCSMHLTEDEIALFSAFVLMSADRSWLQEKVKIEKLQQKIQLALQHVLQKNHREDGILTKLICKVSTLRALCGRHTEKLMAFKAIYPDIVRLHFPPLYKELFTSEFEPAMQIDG
With `N#CC(=C1SC=CS1)c1nc(-c2ccccc2)cs1`, the activation was 59.7% (active).
Then `COC(=O)Cc1cc(=O)n(-c2nc3ccccc3s2)[nH]1`, with -10.3%; and `COc1ccc(CC(=O)Nc2ccc(-c3nnc(-c4ccccc4)o3)cc2)cc1`, with 8.7%; and `COc1ccc(CCNC(=O)CN2CCC(n3nnc4cc(F)ccc43)CC2)cc1OC`, with -11.2%.
Then `Cc1ccsc1C(=O)OCC(=O)c1cc(C)n(CC2CCCO2)c1C` (centres undefined), with -85.1%.
With `CCC(CC)c1nnc(NS(=O)(=O)Cc2ccccc2)s1`, the activation was -5.9%.
Then `CN(C)c1ccc(CNC23CN4CN(CN(C4)C2)C3)cc1`, with -19.1%; and `O=C(Nc1cccc(-c2nnc(-c3ccccc3)o2)c1)C1CCCO1` (centres undefined), with 61.1% (active); and `C=C(C)Cn1c(SCC(=O)NCc2ccco2)nc2sc3c(c2c1=O)CCC3`, with -4%.
For `N#Cc1nc(-c2ccc(OCc3ccccc3)cc2)oc1NCCCN1CCOCC1`, the activation is 17%.
The value for `c1ccc(Nc2nc(-c3ccncc3)cs2)nc1` was 50.9% (active); that for `CCCCSc1nnc(-c2ccc(C)cc2)o1` was 23.4%; that for `CN(C)CCSc1nc(N)c2c3c(sc2n1)COC(C)(C)C3` was 10.3%.
The value for `COC(=O)c1cccc(NC(=O)CN2CCC(NC(=O)c3cc(OC)c(OC)c(OC)c3)CC2)c1` was 17.2%; that for `O=C(O)C1OC(C(=O)O)C2C1C(F)(F)C2(F)F` (centres undefined) was -1.8%; that for `O=C(NC1=NCCS1)c1ccc(Cl)s1` was 80.1% (active).
Then `CC(=O)N1CCN(c2ccc(NCc3ccc(C(C)C)cc3)cc2)CC1`, with -17.3%; and `C#CC(C)(C)NC(=O)CSc1nc2c(c(=O)n(C)c(=O)n2C)n1CCCC`, with 5%; and `CN(c1ccc(C(=O)NCCC2=CCCCC2)cc1)S(C)(=O)=O`, with 63% (active).
As to `COCn1c(COc2ccccc2)nc2ccccc21`, the activation is 53.4% (active).
Then `CC1CCc2sc3nc(N4CCN(CCO)CC4)n4ncnc4c3c2C1` (centres undefined), with 12.3%.
The value for `COc1cc(N=Cc2c(O)[nH]c3ccccc23)cc(OC)c1OC` was -15.8%; that for `Cc1cc(O)ccc1-c1cnc2ccccc2n1` was 30.5%; that for `Cc1noc(C)c1C(=O)Nc1ccccn1` was -8.4%.
The value for `Cc1cc2nc(-c3ccc(NC(=O)c4cccnc4)cc3)oc2cc1C` was 71.6% (active).
With `Cc1ccc(NC(=O)CN2CCC3(O)CCCCC3C2c2ccc3c(c2)OCO3)c(C)c1` (centres undefined), the activation was 11.9%.
`COc1ccc(-c2nc(SCC(=O)N3CCOCC3)n[nH]2)cc1`: the activation was 8.1%.
The value for `O=C(C1CCC1)N1CCc2cc(S(=O)(=O)NCc3cccnc3)ccc21` was 16.4%.
For `CCCCOc1ccc(-c2ncc(C(=O)OCC)c(N)n2)cc1`, the activation is 59.3% (active).
Turning to `COc1ccccc1N1CCN(C(=O)c2cc(-c3ccc(Br)cc3)on2)CC1`, the activation is -2.4%.
The value for `CC(=O)Nc1ccc(NS(=O)(=O)c2cc(C)sc2C)cc1` was -3%; that for `Cc1cc(Cl)c(S(=O)(=O)NCCC(=O)O)cc1OCC(N)=O` was -22.1%.
As to `O=C(CN1CCOCC1)N1CCCc2c1c(=O)oc1ccc(OCc3ccccc3)cc21`, the activation was -15.9%.
Take `C=CCSc1nc2ccccc2[nH]1`: the activation was 6.3%.
On to `Cc1ccc(-n2c(SCC(=O)Nc3ccc4c(c3)OCO4)nnc2-c2ccoc2C)cc1`, for which the activation was -1.7%.
Then `Cc1ccc2c(c1)N(C(=O)CCC(=O)N1CCc3ccccc3C1)CCO2`, with 0.5%; and `COCc1nnc(NC(=O)CS(=O)(=O)Cc2ccccc2)s1`, with -0.8%.
For the compound `CC(=O)Nc1ccc(NC(=O)CN2CCCC(C)C2)c(Cl)c1` (centres undefined), the activation was 7.9%.
Regarding `Cc1ccc(-c2noc(CN3CCN(Cc4ccccc4)CC3)n2)cc1`, the activation is -1.1%.
`O=C(CN1CCN(c2ccccn2)CC1)NCc1cccs1`: the activation was 1.8%.
The value for `Brc1ccc(Nc2c3c(nc4ncnn24)CCC3)cc1` was -16.4%.
Then `O=C(Nc1ccc(Cl)cn1)c1cnn2cccnc12`, with 62% (active); and `CC(C)c1nc2oc3c(N4CCN(C)CC4)ncnc3c2c2c1CCC2`, with 13.9%.
The value for `O=C(Cn1nnc(-c2ccccc2)n1)NCc1ccccc1` was -3.8%; that for `Oc1ccc(-c2csc(Nc3cccnc3)n2)cc1` was 5.9%.
`O=C(CN1C(=O)C2C3C=CC(C3)C2C1=O)NCCc1ccccc1Cl` (centres undefined): the activation was 0.8%.
The value for `COc1ccc(N2C(=O)C3CCCN3C2c2cccc(OC)c2)cc1` (centres undefined) was -2.9%; that for `O=C(Nc1ncccn1)c1cccs1` was -6.7%; that for `CC(=NCC1CCCO1)c1c(O)[nH]c(=O)[nH]c1=O` (centres undefined) was 2.9%.
With `O=C(CSCc1cccs1)N1CCCC1`, the activation is 22.9%.
The value for `O=C(Nc1ccon1)c1cccc(Cl)c1` was -2.3%; that for `O=S(=O)(c1cccs1)N1CCc2ccccc2C1` was -7.5%; that for `Cc1ccc(C)c(NC(=O)C2CCCN2C(=O)OC(C)(C)C)c1` (centres undefined) was -9%.
On to `Cc1ccccc1Nc1nc(N)nc(CN2CCN(c3ccccn3)CC2)n1`, for which the activation is -2.8%.
Then `O=C(Cc1nn[nH]n1)NCCC1=CCCCC1`, with -13.7%; and `COCCn1nnnc1CN1CCC(NC(=O)Nc2cccc(OC)c2)CC1`, with -9%; and `CC1CCN(c2oc(-c3ccccc3F)nc2C#N)CC1`, with 29%.
The value for `COc1ccc(-n2ncc3c(N4CCCc5ccccc54)ncnc32)cc1` was 50.2% (active).
The value for `C#CCN1C(=O)C(O)(CC(=O)c2cc(OC)ccc2OC)c2ccccc21` (centres undefined) was -9.4%; that for `CC(C)C(c1nnnn1CCc1ccccc1)N1CCN(C(=O)c2ccco2)CC1` (centres undefined) was -9%; that for `CCS(=O)(=O)n1nc(-c2ccc(OC)cc2)nc1SC` was 52.4% (active).
In the case of `Cc1cccc(-n2ncc3c(N4CCc5ccccc54)ncnc32)c1`, the activation is 2%.
Then `Cn1c(CNC(=O)C(C)(C)C)nc2ccccc21`, with 13.9%; and `CCOCCCNS(=O)(=O)Cc1ccccc1`, with -16.2%; and `CC(=O)OC(C(=O)NC1CCCCC1)c1ccccc1` (centres undefined), with -15.4%.
`CCOC(=O)c1cnc(SCC(=O)NCc2ccco2)nc1N`: the activation was -10.7%.
Then `Cn1cccc1C(=O)Nc1nccs1`, with 12.1%; and `CC(=O)Nc1cccc(-c2cnc3ccccc3n2)c1`, with 72.9% (active); and `c1ccc2c(NCC3CCCO3)nc(-c3ccncc3)nc2c1` (centres undefined), with -11.3%.
Then `CC(=O)N1CC2(C)CN(C(C)=O)CC(C)(C1)C2=O`, with -2%; and `Cn1c(SCC(=O)c2cccs2)nnc1-c1ccco1`, with 20.4%; and `Cc1ccccc1-c1nnn(CC(=O)c2ccc(S(=O)(=O)N3CCCC3)cc2)n1`, with -9.2%.
As to `COc1ccc(O)c(C(=O)c2cnc3onc(C(C)C)c3c2)c1`, the activation was 12.5%.
As to `CC(C)(C)NC(=O)Cn1nnc(-c2ccccc2Cl)n1`, the activation is 65.9% (active).
Then `O=C(NCc1cn2ccsc2n1)Nc1cccc(Cl)c1`, with 45.8%.
As to `CCOC(=O)c1cc(NC(=O)c2cccnc2)cc(C(=O)OCC)c1`, the activation was -17.2%.
The value for `CCN(CC)S(=O)(=O)c1cc(C(=O)Nc2ccccn2)ccc1C` was 59.6% (active).
As for `COc1cccc(CNC(=O)C2CCN(S(=O)(=O)c3cccc4cccnc34)CC2)c1`, the activation was -6.7%.
The value for `O=C(Nc1ccc(Oc2ccccc2)cc1)c1ccco1` was 22.9%; that for `COc1ccc2oc(=O)c(C(=O)N3CCCc4ccccc43)cc2c1` was -10.5%; that for `O=C(CSc1nc2ccccc2[nH]1)c1cccs1` was 56.5% (active).
The value for `CC(NC(=O)COc1ccccc1)C(=O)NC1=NCCS1` (centres undefined) was -14.4%; that for `O=C(CCCn1c(SCC(=O)c2ccc(F)cc2)nc2ccccc2c1=O)NCc1ccco1` was 40.5%; that for `CCN1C(=O)c2cccc3c(N)ccc1c23` was -26%.
With `CCOc1ccc(-c2nnc(-c3ccco3)o2)cc1`, the activation was -31.6%.
The value for `CC(C)c1ccc(NC(=O)NC2CCCCC2)cc1` was 85.1% (active); that for `COc1ccc(-c2nc(-c3ccccc3)no2)c(OC)c1` was -78.4%; that for `CCOC(=O)c1csc(NC(=O)c2ccc(S(=O)(=O)N3CCCC3)cc2)n1` was 8.6%.
For `Cn1c(=NC(=O)C2CC2)sc2cc(F)cc(F)c21`, the activation was 27.7%.
Turning to `COc1ccc(N=Cc2c(O)[nH]c3ccccc23)cc1OC`, the activation was 55.7% (active).
`COc1cc(C(=O)Nc2nccs2)cc(OC)c1OC`: the activation is -15.9%.
Turning to `COc1ccc(Nc2oc(-c3ccccc3Cl)nc2C#N)cc1`, the activation is 98.6% (active).
The value for `O=c1[nH][nH]c(=O)c2cc(N3CCCC3)ccc12` was 1.1%; that for `O=C(Nc1ccccc1F)c1cc(S(=O)(=O)N2CCCCC2)cs1` was 0.6%.
As for `O=C(CCn1c(=O)oc2ccccc21)Nc1ccon1`, the activation is 8.2%.
Consider `Cn1c(=NC(=O)c2ccco2)sc2cccc(F)c21`, for which the activation is 61.5% (active).
Consider `COc1ccc(OC)c2c1sc(=NC(=O)CN1C(=O)CCC1=O)n2C`, for which the activation is -2.8%.
For the compound `Oc1ccc2nc(Cc3ccccc3)[nH]c2c1`, the activation was 2.5%.
The value for `CCC(=O)NC(=Nc1nc2ccccc2s1)NC(=O)CC` was 48.7% (active).
The value for `O=C(NCCCN1CCCCCC1)c1ccc(N2CCCC2=O)cc1` was -16.9%.
The value for `COCc1nc2ccccc2n1Cc1ccccc1Br` was -6.2%; that for `CN(Cc1ccccc1)Cc1ccccc1F` was 5.2%; that for `Cc1cccc(NC(=O)COc2ccccc2C)n1` was -18.4%.
As to `CC(C)NS(=O)(=O)c1ccc(NC(=O)c2cccnc2)cc1`, the activation was 25.4%.
